# Data from PubChem BioAssay (NCI).
# The panel holds about 79,000 compounds, 15% with a hit somewhere; the sample as a whole holds those more often. Calls of active or inactive are those of the source. Rule as the data show it: active = growth inhibition above about 70%; inactive = the rest.
# Test: NCI Yeast Anticancer Drug Screen. Data for the rad50 strain (AID 155);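 also: 0% = growth of vehicle-only cultures of the same strain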
# Conditions: S. cerevisiae rad50 strain growth inhibition; at 50.0 µM; active compounds read high
# Summary of the method: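 DNA repair mutant yeast, compound exposure, growth read-out; inhibition is taken relative to vehicle.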
row,Compound,growth inhibition
1,O=[N+]([O-])c1ccc(OCc2ccccc2)c(Cl)c1,-4.2% (inactive)
2,CCC(O)(Cc1ccc(OC)cc1)c1ccc(OC)cc1 (stereo not given),-33.1% (inactive)
3,COc1ccc(N=C(N)N=C(N)N)cc1,-3.3% (inactive)
4,O=C1NC(=O)C(CCI)N1 (stereo not given),11.2% (inactive)
5,C[C@H]1C[C@H]2[C@@H]3CC[C@@]4(OCC4=O)[C@@]3(C)C[C@H](O)[C@]2(F)[C@@]2(C)C=CC(=O)C=C12,-16.6% (inactive)
6,O=C(Nc1ccc(Cl)cc1)c1ccc(Cl)cc1Cl,-11.8% (inactive)
7,O=C(NO)c1ccc(Cl)cc1Cl,57.9% (inactive)
8,C(=C1\COC(c2ccccc2)=N1)/c1ccc2c(c1)OCO2,-13.2% (inactive)
9,CC(C)CCCC(C)C1CCC2C3CC=C4CC(OCCC(C)C)CCC4(C)C3CCC12C (stereo not given),55.5% (inactive)
10,O=S(=O)(O)SCC1=NCCCCN1,-2.95% (inactive)
11,Clc1ccc(OCc2nnc3n2N=C(c2ccc(Br)cc2)CS3)cc1,5.5% (inactive)
12,NC(=S)Cc1ccccn1,-1.45% (inactive)
13,O=C1CC2CCCCC2CC1c1ccccc1 (stereo not given),6.35% (inactive)
14,O=C(OC1CCCCC1)C(=O)OC1CCCCC1,3.3% (inactive)
15,BrC1CC1(c1ccccc1)c1ccccc1 (stereo not given),0.1% (inactive)
16,Cc1ccc(N)c(C#N)c1,-11.8% (inactive)
17,C[C@H](C(=O)C12CC3CC(CC(C3)C1)C2)[C@H](O)c1ccccc1,5.85% (inactive)
18,CCCCS(=O)(=O)CCC(N)C(=O)O (stereo not given),-3.45% (inactive)
19,CC1CC[N+](C)([B-](F)(F)F)CC1 (stereo not given),0.85% (inactive)
20,NC(=O)/C(N=Nc1ccccc1)=N\Nc1ccccc1,94.2% (active)

row,Compound,growth inhibition
1,Nc1ncnc2c1nnn2CCCCCC(=O)O,-6.25% (inactive)
2,Nc1ccc(S(=O)(=O)c2ccc(Nc3ccnc4cc(Cl)ccc34)cc2)cc1,23.1% (inactive)
3,O=C1NC(=O)C(c2cccc(F)c2)N1 (stereo not given),-12.1% (inactive)
4,O=C(NNC(=O)c1cccc(Br)c1)c1ccccc1,4.05% (inactive)
5,CC(=O)OCC1OCOC2C(COC(C)=O)OCOC12 (stereo not given),3.55% (inactive)
6,C[Si](C)(C)N1N=NC2C(=O)N(c3ccccc3)C(=O)C21 (stereo not given),-10.4% (inactive)
7,C=CCCCCCCCCC(=O)NCc1cccnc1,24.4% (inactive)
8,CC(=O)c1ccc(CCCCc2ccc([N+](=O)[O-])cc2)cc1,-4.2% (inactive)
9,CCOC(=O)/C(=N/Nc1ccc(C)cc1)N1C(=S)C=C(C)NN(C)C1=S,-34.3% (inactive)
10,NC1=NN(c2ccccc2)C(=O)C1/C(=N\NC(=O)c1cc2ccccc2cc1O)C(=O)Nc1ccc(Cl)c(Cl)c1 (stereo not given),28.7% (inactive)
11,Cc1c(C(=O)Nc2ccc(Cl)c(C(F)(F)F)c2)oc2cc(O)ccc2/c1=N\NC(N)=S,-12.3% (inactive)
12,CCCCC(=O)N/N=C\c1cc(Cl)ccc1[N+](=O)[O-],17.6% (inactive)
13,COc1cccc2c1[C@@]1(C)C3C(=O)OC(C)(c4ccccc43)[C@@]1(C)C2=O (stereo not given in full),39.4% (inactive)
14,CCOC(=O)c1c(C)nc(C)c(C(=O)OCC)c1-c1ccnc2ccccc12,0.9% (inactive)
15,CN/N=C(/Cc1occc(=O)c1O)C(=O)Nc1ccc(C)c(C)c1,15.4% (inactive)
16,CN(C)Cc1cc(C(C)(C)C)cc(CN(C)C)c1O,-4% (inactive)
17,CC(N)C(O)C(C)C(=O)O (stereo not given),20.8% (inactive)
18,CC(=O)Oc1ccc2c(c1)CCC1C2CCC2(C)CC(OC(C)=O)CC12 (stereo not given),12.4% (inactive)
19,COC(=O)NC(Nc1ccc(C)cc1)(C(F)(F)F)C(F)(F)F,11.9% (inactive)
20,O=C(Nc1ccccc1Cl)OCCOc1ccccc1,-3.7% (inactive)

# Test: NCI Yeast Anticancer Drug Screen. Data for the mec2-1 strain (AID 157)
# Conditions: S. cerevisiae mec2-1 strain, at 50.0 µM, active compounds read high
# Summary of the method: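 Cells of the genetically defined mec2-1 yeast strain are incubated with test compound. Inhibition of growth is calculated against vehicle-treated controls.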
row,Compound,growth inhibition
1,O=[N+]([O-])c1ccc(OCc2ccccc2)c(Cl)c1,17.1% (inactive)
2,CCC(O)(Cc1ccc(OC)cc1)c1ccc(OC)cc1 (stereo not given),-24.4% (inactive)
3,COc1ccc(N=C(N)N=C(N)N)cc1,-2% (inactive)
4,O=C1NC(=O)C(CCI)N1 (stereo not given),0.15% (inactive)
5,C[C@H]1C[C@H]2[C@@H]3CC[C@@]4(OCC4=O)[C@@]3(C)C[C@H](O)[C@]2(F)[C@@]2(C)C=CC(=O)C=C12,-24.4% (inactive)
6,O=C(Nc1ccc(Cl)cc1)c1ccc(Cl)cc1Cl,10.7% (inactive)
7,O=C(NO)c1ccc(Cl)cc1Cl,-0.8% (inactive)
8,C(=C1\COC(c2ccccc2)=N1)/c1ccc2c(c1)OCO2,14.8% (inactive)
9,CC(C)CCCC(C)C1CCC2C3CC=C4CC(OCCC(C)C)CCC4(C)C3CCC12C (stereo not given),66.7% (inactive)
10,O=S(=O)(O)SCC1=NCCCCN1,-5.7% (inactive)
11,Clc1ccc(OCc2nnc3n2N=C(c2ccc(Br)cc2)CS3)cc1,8.35% (inactive)
12,NC(=S)Cc1ccccn1,15.5% (inactive)
13,O=C1CC2CCCCC2CC1c1ccccc1 (stereo not given),-0.4% (inactive)
14,O=C(OC1CCCCC1)C(=O)OC1CCCCC1,-2.3% (inactive)
15,BrC1CC1(c1ccccc1)c1ccccc1 (stereo not given),0.35% (inactive)
16,Cc1ccc(N)c(C#N)c1,11.7% (inactive)
17,C[C@H](C(=O)C12CC3CC(CC(C3)C1)C2)[C@H](O)c1ccccc1,4.7% (inactive)
18,CCCCS(=O)(=O)CCC(N)C(=O)O (stereo not given),-9.45% (inactive)
19,CC1CC[N+](C)([B-](F)(F)F)CC1 (stereo not given),1.85% (inactive)
20,NC(=O)/C(N=Nc1ccccc1)=N\Nc1ccccc1,94.8% (active)

row,Compound,growth inhibition
1,Nc1ncnc2c1nnn2CCCCCC(=O)O,27.8% (inactive)
2,Nc1ccc(S(=O)(=O)c2ccc(Nc3ccnc4cc(Cl)ccc34)cc2)cc1,13.6% (inactive)
3,O=C1NC(=O)C(c2cccc(F)c2)N1 (stereo not given),-12.3% (inactive)
4,O=C(NNC(=O)c1cccc(Br)c1)c1ccccc1,-37.6% (inactive)
5,CC(=O)OCC1OCOC2C(COC(C)=O)OCOC12 (stereo not given),2.6% (inactive)
6,C[Si](C)(C)N1N=NC2C(=O)N(c3ccccc3)C(=O)C21 (stereo not given),-0.5% (inactive)
7,C=CCCCCCCCCC(=O)NCc1cccnc1,9.15% (inactive)
8,CC(=O)c1ccc(CCCCc2ccc([N+](=O)[O-])cc2)cc1,-17.8% (inactive)
9,CCOC(=O)/C(=N/Nc1ccc(C)cc1)N1C(=S)C=C(C)NN(C)C1=S,4% (inactive)
10,NC1=NN(c2ccccc2)C(=O)C1/C(=N\NC(=O)c1cc2ccccc2cc1O)C(=O)Nc1ccc(Cl)c(Cl)c1 (stereo not given),10% (inactive)
11,Cc1c(C(=O)Nc2ccc(Cl)c(C(F)(F)F)c2)oc2cc(O)ccc2/c1=N\NC(N)=S,-14.4% (inactive)
12,CCCCC(=O)N/N=C\c1cc(Cl)ccc1[N+](=O)[O-],1.6% (inactive)
13,COc1cccc2c1[C@@]1(C)C3C(=O)OC(C)(c4ccccc43)[C@@]1(C)C2=O (stereo not given in full),20.7% (inactive)
14,CCOC(=O)c1c(C)nc(C)c(C(=O)OCC)c1-c1ccnc2ccccc12,-15.9% (inactive)
15,CN/N=C(/Cc1occc(=O)c1O)C(=O)Nc1ccc(C)c(C)c1,7.05% (inactive)
16,CN(C)Cc1cc(C(C)(C)C)cc(CN(C)C)c1O,-6.2% (inactive)
17,CC(N)C(O)C(C)C(=O)O (stereo not given),9.5% (inactive)
18,CC(=O)Oc1ccc2c(c1)CCC1C2CCC2(C)CC(OC(C)=O)CC12 (stereo not given),-10.3% (inactive)
19,COC(=O)NC(Nc1ccc(C)cc1)(C(F)(F)F)C(F)(F)F,-8.9% (inactive)
20,O=C(Nc1ccccc1Cl)OCCOc1ccccc1,10.1% (inactive)
